# GPR151 ag = activators of human GPR151, primary screen, cell-based, PathHunter beta-arrestin, luminescence | G-protein coupled receptor 151 (Homo sapiens), Q8TDV0 | PathHunter beta-arrestin GPR151 cells | activation, % at 11.2 µM | hit rate 1% among 650,000 | AID 1508602, 2020; in the data active = activation above about 4.9%;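 note: 0% = median of compound wells and 100% = cells with positive control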
# TEAD-YAP inh = TEAD-YAP interaction inhibition, primary screen, TEAD-YAP interaction inhibitor project, luminescence, HEK-TIYL cells; hit rate 1.4% among 640,000; TEAD-Gal4/YAP UAS-luciferase luminescence; inhibition, % at 9.12 µM; AID 1259422, 2018; in the data active = inhibition above about 32%;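 note: 0% = median of test compound wells and 100% = reference inhibitor wells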
# MITF primary = MITF inhibitors, primary screen, biochemical, AlphaScreen, human; inhibition, % at 2.6 µM; Microphthalmia-associated transcription factor (Homo sapiens), O75030; AlphaScreen MITF homodimerization, bead proximity signal; AID 1259374, 2018; hit rate 0.91% among 650,000; in the data active = inhibition above about 50%;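 note: 0% = vehicle wells with protein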
# FBW7 activator = FBW7 E3 ligase activators, primary screen, biochemical, AlphaScreen, human. AID 1259310, 2017. AlphaScreen FBW7–phospho-cyclin E peptide binding, activator screen. F-box/WD repeat-containing protein 7 (Homo sapiens), Q969H0. hit rate 0.13% among 650,000. normalized activity (activation), % at 26.1 µM; in the data active = normalized activity above about 1.9%;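 note: purified mutant Fbw7 with reduced substrate affinity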
# Target sequence (Q969H0 whole entry, looked up): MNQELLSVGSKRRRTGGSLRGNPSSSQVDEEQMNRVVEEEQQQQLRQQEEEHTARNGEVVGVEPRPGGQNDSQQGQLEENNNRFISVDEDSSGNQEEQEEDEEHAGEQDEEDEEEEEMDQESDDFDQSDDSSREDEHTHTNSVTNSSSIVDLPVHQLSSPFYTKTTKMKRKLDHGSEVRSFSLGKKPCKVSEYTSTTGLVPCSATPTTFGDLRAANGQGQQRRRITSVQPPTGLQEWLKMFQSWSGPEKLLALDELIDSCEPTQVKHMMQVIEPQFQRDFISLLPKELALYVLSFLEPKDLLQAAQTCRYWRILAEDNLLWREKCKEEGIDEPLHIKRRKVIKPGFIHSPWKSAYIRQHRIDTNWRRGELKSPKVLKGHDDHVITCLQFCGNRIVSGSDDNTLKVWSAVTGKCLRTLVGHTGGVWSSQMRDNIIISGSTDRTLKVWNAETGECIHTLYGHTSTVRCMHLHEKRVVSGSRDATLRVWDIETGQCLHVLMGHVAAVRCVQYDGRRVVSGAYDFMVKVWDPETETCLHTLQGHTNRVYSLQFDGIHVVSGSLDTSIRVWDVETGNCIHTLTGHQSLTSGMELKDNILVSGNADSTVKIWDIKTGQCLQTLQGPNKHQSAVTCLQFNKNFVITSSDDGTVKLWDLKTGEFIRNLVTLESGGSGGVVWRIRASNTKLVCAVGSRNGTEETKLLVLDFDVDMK
# * hit, by the source's call. This is a sample that favours compounds with a hit; in the whole collection about 3.5% have one here.
SMILES,GPR151 ag,TEAD-YAP inh,MITF primary,FBW7 activator
COc1ccccc1NC(=O)c1c(Cl)nc(Cl)c(Cl)c1Cl,1,64*,8,1
CCCc1cc(=O)oc2cc(OC(C)C(=O)OC)ccc12 (centres undefined),0,5,18,0
CCN1CCCC1CNC(=O)C1CCCN1c1nnc(N2CCCC2=O)s1 (centres undefined),0,1,1,0
COc1cccc(OCc2nc(N(C)Cc3ccncc3)c3cc(-c4cn[nH]c4)ccc3n2)c1,-2,-1,14,0
COc1ccccc1N1CCN(C(=S)NCCN2CCOCC2)CC1,-1,66*,8,0
O=C(Cc1ccc(Br)cc1)N[C@H]1CCN(C(=O)c2ccc3[nH]ncc3c2)C1,-1,2,17,0
CC1(C)Cc2c(cnn2-c2ccc(Cl)cc2)-c2nc3ccccc3nc21,0,-1,15,0
CCOc1ccccc1N1CCN(C(=O)c2cc(-c3ccccc3)nc3ccccc23)CC1,1,45*,-6,0
c1ccc(-n2cnc3c(NC4CC4)nc(Nc4cnccn4)nc32)cc1,2,51*,2,0
COc1ccc(-n2cc(-c3ccccc3)[n+]3c2SCC3)cc1,0,59*,0,0
c1cncc(Nc2nc3ncnc(Nc4ccc(N5CCOCC5)cc4)c3[nH]2)c1,-2,25,3,0
COc1cc(CC(=O)N2CCC3(CC2)OCc2ccccc2O3)cc(OC)c1OC,1,38*,6,0
C[n+]1ccccc1/C=C/C1=C(c2ccccc2)Oc2ccccc2O1,2,83*,0,0
CCCCOc1cccc(C(=O)NCCNC(=O)c2nonc2N)c1,-2,9,19,1
COc1ccc(/C=c2/sc3nc4ccccc4n3c2=O)c(OC)c1,-1,-24,19,0
CC(C)Oc1ccc(-c2cc(C(=O)N/N=C/c3ccccc3O)[nH]n2)cc1,0,65*,9,0
Cc1ccc(C2=CC(c3ccccc3)n3nc(CCCO)nc3N2)cc1 (centres undefined),-1,-15,15,1
COc1ccc(N=Cc2c(O)n(-c3cccc(OC)c3)c(=O)[nH]c2=O)cc1,-1,-8,76*,0
COc1ccc(Cl)cc1N1CC(O)=C(c2nc3ccccc3[nH]2)C1=N,1,-5,9,0
COc1cccc(/C=N/NC(=O)Cn2c3ccccc3c(=O)c3ccccc32)c1O,-1,50*,21,0
COc1ccc2nc(NC(=O)c3ccoc3C)sc2c1,-10,59*,10,0
CC(=O)[C@]1(O)Cc2c(O)c3c(c(O)c2[C@@H](O[C@H]2C[C@H](N)[C@H](O)[C@H](C)O2)C1)C(=O)c1ccccc1C3=O,1,-33,12,0
CC(=O)N(Cc1ccc(F)cc1)C1=C(NCc2ccccc2)C(=O)c2ccccc2C1=O,-3,59*,4,0
O=C1/C(=C/c2cccnc2)SC(=S)N1Cc1cccnc1,4,33*,25,0
CCS(=O)(=O)N1CCN(Cc2cc(Br)ccc2O)CC1,0,1,54*,0
SMILES,GPR151 ag,TEAD-YAP inh,MITF primary,FBW7 activator
Cc1ccc(NS(=O)(=O)c2cc(Br)cc3c2N(C(=O)C2CC2)CC3)cc1,1,40*,2,0
CCOC(=O)/C=C/C(=O)Nc1sc(C)c(C)c1C(N)=O,0,11,15,0
COc1cccc(NC(=O)c2ccc([N+](=O)[O-])cc2)c1,-4,-5,10,0
Nc1ccc2nc(-c3ccccc3)sc2c1,-8,85*,10,2.7*
O=C(Nc1cnc2ccccc2c1)c1ccccc1Cl,-6,78*,-15,0
Cc1noc(C)c1COC(=O)c1ccc(I)cc1,0,11,0,0
Nc1ccc(-c2cn3c(NC(=O)c4ccccc4)cnc3cn2)cc1,0,0,28,0
CCOc1ccccc1OCCCCN1CCOCC1,-1,-1,37,0
c1cc(-n2cnc3c(Nc4ccc5c(c4)OCO5)nc(NCc4ccc5c(c4)OCO5)nc32)cs1,-1,-47,1,0
Cc1ccc(C2CC(C(F)(F)F)n3nc(C(=O)Nc4c(Cl)cccc4Cl)cc3N2)cc1 (centres undefined),2,7,-13,0
O=C(c1cc(-c2ccncc2)nc2ccccc12)N1CCN(c2ccccn2)CC1,1,58*,-16,0
COCCCNC(=O)c1ccc2c(c1)N=C(C)c1ccccc1S2,0,63*,5,0
Cc1nc2nc(CNC(=O)OC(C)(C)C)nn2c(C)c1CCC(=O)NCc1ccccc1,0,6,16,1
CCCNc1nc(Nc2ccncn2)nc2nc[nH]c12,-1,36*,16,0
O=c1[nH]cnc2c1ncn2[C@@H]1O[C@H](CO)[C@@H](O)[C@H]1O,-1,-4,-4,0
COc1ccccc1N1CCN(c2ncc(C(=O)N3CCN(C)CC3)c3ccccc23)CC1,1,35*,8,0
CCN1/C(=C/c2cccc[n+]2C)C=Cc2ccccc21,1,75*,5,0
O=c1[nH]cc(S(=O)(=O)Nc2ccc(F)c(Cl)c2)c(=O)[nH]1,3,0,7,0
N#Cc1ccccc1Nc1cc(NC(=O)Cc2ccc(F)cc2)ncc1C(F)(F)F,0,20,17,0
CC1=C(C(=O)Nc2ccc(C(=O)NC3CCCC3)cc2)SCCO1,4,5,9,0
CCOCCCN1C(=O)C2C(C(=O)Nc3ccc(OC)cc3)C3C=CC2(O3)C1C(=O)NC1CCCCC1 (centres undefined),0,10,11,0
NC(=O)c1ccc(-c2nc(NCCN3CCOCC3)c3ncn(-c4ccccc4)c3n2)cc1,4,61*,7,0
Oc1ccc(CCNc2nc(Nc3ccc(-n4ccnc4)cc3)nc3c2ncn3-c2ccsc2)cc1,0,62*,6,0
Fc1ccc(CN2CCN(C3CCN(Cc4ccccc4)CC3)CC2)cc1,0,9,14,0
CCCCCNC(CC(=O)Nc1cc(C)ccc1C)C(=O)O (centres undefined),-1,7,1,0
SMILES,GPR151 ag,TEAD-YAP inh,MITF primary,FBW7 activator
O=C(OCc1cnc(-c2ccccc2)s1)c1ccc2c(c1)OCCO2,-2,-14,-1,0
COc1ccc(C2/C(=C(\O)c3ccc(Cl)cc3)C(=O)C(=O)N2c2nc3ccccc3s2)c(OC)c1 (centres undefined),-1,41*,-1,0
N#Cc1ccc(/C=C(\C(=O)C(=O)O)c2ccc3ccccc3n2)cc1,-4,-30,22,1
NC(=O)c1c(NC(=O)c2cccc3ccccc23)sc2c1CCC2,-1,4,17,0
Cc1cccc(C(=O)Nc2sccc2C#N)c1,-1,-22,-10,0
O=[N+]([O-])c1ccccc1OCCOCCOc1ccccc1[N+](=O)[O-],0,-4,3,0
Brc1cccc(CN2CCC(N3CCCCC3)CC2)c1,0,-5,-10,0

# Bioassay records (PubChem)
